Screens deposited in PubChem BioAssay by National Center for Advancing Translational Sciences (NCATS).
HEK293 tox: HEK 293 cell cytotoxicity; Potency, µM (highest dose often 115 µM), without a hit: at the highest dose activity change, negative = cytotoxicity, hits mostly inhibitors; HEK 293 viability, ATP luminescence (CellTiter-Glo), 48-72 h; actives 6.6% (n = 94,000); further: on the % scale 0 is the no-effect control and ±100 the full control effect; nearly all actives have a fitted effect of over 60% in size
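Cytotoxicity was scored by loss of ATP-coupled luminescence (CellTiter-Glo) in HEK 293 cells. Compound treatment ran 48 or 72 hr at 37 degree Celsius, 5% CO2, 95% humidity.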
FLuc inh-1: inhibitors of firefly (Photinus pyralis) luciferase. purified P. pyralis luciferase, luminescence, biochemical. Potency, µM (titrated, usually from 115 µM), usual class: inhibitors. actives 2.5% (n = 76,000); further: on the % scale 0 is the no-effect control and ±100 the full control effect; nearly all actives have a fitted effect of over 65% in size
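Luminescence read by CCD imager after adding enzyme (10nM final) to wells holding compound, titrated in qHTS. Substrates 10uM each D-luciferin and ATP; buffer 50mM Tris acetate pH 7.5, 10mM Mg acetate, Tween-20, BSA.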
NIH3T3 tox: kills NIH 3T3 cells. NIH 3T3 viability, CellTiter-Glo ATP luminescence, 48-72 h. actives 4.3% (n = 94,000). Potency, µM (titrated, usually from 96.7 µM), without a hit: at the top dose activity change, negative = cytotoxicity, hits mostly inhibitors; further: on the % scale 0 is the no-effect control and ±100 the full control effect; nearly all actives have a fitted effect of over 55% in size
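Luminescent ATP readout (CellTiter-Glo, 10 min RT) after 48 or 72 hr compound exposure of NIH 3T3 cells seeded at 400 cells/well in 1536-well format; quantitative HTS.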
hNpr1 antagonist: antagonists of human natriuretic peptide receptor Npr1; P16066; HEK293 hNpr1 GloSensor cGMP, ANP-stimulated luminescence; Potency, µM (doses to about 46.3 µM), without a hit: top-dose activity change, negative = inhibition, most hits filed as inhibitors; actives 1.6% (n = 76,000); AID 1347048; calls by dose curve; further: on the % scale 0 is the no-effect control and ±100 the full control effect; nearly all actives have a fitted effect of over 60% in size
Target sequence (P16066 whole entry, looked up): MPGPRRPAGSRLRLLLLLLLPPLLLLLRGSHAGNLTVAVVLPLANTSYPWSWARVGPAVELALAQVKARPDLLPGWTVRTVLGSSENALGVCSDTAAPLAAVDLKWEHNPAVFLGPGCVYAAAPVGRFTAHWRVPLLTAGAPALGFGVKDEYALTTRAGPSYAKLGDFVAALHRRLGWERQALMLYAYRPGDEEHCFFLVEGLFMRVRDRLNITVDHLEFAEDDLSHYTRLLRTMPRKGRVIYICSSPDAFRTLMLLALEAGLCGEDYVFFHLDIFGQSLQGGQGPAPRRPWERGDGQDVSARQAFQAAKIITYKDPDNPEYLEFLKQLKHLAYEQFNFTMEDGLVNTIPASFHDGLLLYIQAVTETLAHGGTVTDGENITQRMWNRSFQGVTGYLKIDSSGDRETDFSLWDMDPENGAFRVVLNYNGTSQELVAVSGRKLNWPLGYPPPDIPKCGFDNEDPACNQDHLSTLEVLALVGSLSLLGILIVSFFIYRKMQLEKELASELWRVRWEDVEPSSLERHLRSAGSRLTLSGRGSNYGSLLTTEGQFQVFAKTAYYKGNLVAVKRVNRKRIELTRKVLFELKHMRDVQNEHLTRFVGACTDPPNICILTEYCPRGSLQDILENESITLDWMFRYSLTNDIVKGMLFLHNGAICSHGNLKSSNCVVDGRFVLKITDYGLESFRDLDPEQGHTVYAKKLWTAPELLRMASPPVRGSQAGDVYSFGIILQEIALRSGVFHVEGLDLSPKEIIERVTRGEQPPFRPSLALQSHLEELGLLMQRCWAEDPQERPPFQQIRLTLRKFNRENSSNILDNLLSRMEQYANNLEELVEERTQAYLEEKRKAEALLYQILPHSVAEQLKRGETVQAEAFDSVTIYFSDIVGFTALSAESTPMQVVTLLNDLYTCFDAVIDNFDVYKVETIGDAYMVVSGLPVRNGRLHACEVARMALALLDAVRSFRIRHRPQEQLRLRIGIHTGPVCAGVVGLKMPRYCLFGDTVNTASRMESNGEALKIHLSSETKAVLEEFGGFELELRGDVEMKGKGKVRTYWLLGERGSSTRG
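Compound pre-incubated 30 min at room temperature on GloSensor-loaded HEK293 cells stably carrying hNpr1 and the pGS-40F cGMP biosensor. Stimulation uses hNppA at 0.1 nM final; luminescence is taken at baseline and 20 min post-agonist.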
FLuc SDR -ATP: stabilizes firefly luciferase without ATP; Potency, µM (highest dose often 32.7 µM), for the others: at the highest dose activation (signal gain), usual class: activators; Purified FLuc-C-HiBiT, Nano-Glo HiBiT luminescence, no ATP; actives 7.8% (n = 1,300); AID 1963318; shares compounds with FLuc inh-1; further: nearly all actives have a fitted effect of over 55% in size
FLuc SDR ATP: binders stabilizing firefly luciferase, plus ATP; shares compounds with FLuc inh-1; Potency, µM (titrated, usually from 32.7 µM), for inactives: at the top dose activation (gain of signal), actives largely listed as activators; purified FLuc-C-HiBiT + ATP, HiBiT complementation luminescence; actives 8.7% (n = 1,300);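 further: signal reports ligand binding via conformational change of the enzyme rather than luciferase catalysis; % of control where 0% means no effect; nearly all actives have a fitted effect of over 55% in size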
FLuc inh-2: firefly luciferase enzyme inhibition; Potency, µM (top dose mostly 32.7 µM), without a hit: at the top dose activity change, negative = inhibition, most hits filed as inhibitors; shares compounds with FLuc inh-1; AID 1963320; purified FLuc-C-HiBiT enzyme, luciferin luminescence; actives 42% (n = 1,300); further: on the % scale 0 is the no-effect control and ±100 the full control effect; nearly all actives have a fitted effect of over 70% in size
An asterisk follows results filed as active; [ ] = another dose, or the depositor's remark. In the library only some 11% were active in any assay of this set; here they are far more common. Unless noted, the call rests on the fitted dose curve; in most records, active means well fitted curve in the direction sought with a large enough effect; inconclusive means small, poorly fitted or top-dose-only effect, or another doubt; inactive means no such curve, though single readings can be large; an effect the other way counts as inactive or inconclusive. Potency means the concentration at half of the fitted maximal effect.

Cn1cccc1CN1CCC2(COc3ccccc3C(=O)N2)C1 (stereo not drawn) was read as HEK293 tox inconclusive, FLuc inh-1 inactive, NIH3T3 tox inconclusive and hNpr1 antagonist -2%[70.6 µM].
Screening COc1ccc(CNC(=O)c2cccc3c2CCN3C(=O)c2ccc(F)cc2)cc1 returned HEK293 tox 0%, FLuc inh-1 inactive, NIH3T3 tox -3% and hNpr1 antagonist -1%.
For CC1CCCN(c2ncnc3c2cnn3-c2ccc(Cl)cc2)C1 (stereo not drawn) the results were FLuc SDR -ATP 2.8µM*, FLuc SDR ATP 0.25µM* and FLuc inh-2 0.12µM*.
CN(C)c1ccc(NC(=O)c2ccc3c(c2)N(C)C2CCCCN2C3=O)cc1 (stereo not drawn) was read as HEK293 tox inconclusive, FLuc inh-1 2.8µM*, NIH3T3 tox inconclusive, hNpr1 antagonist -10%, FLuc SDR -ATP 14%, FLuc SDR ATP 17% and FLuc inh-2 inconclusive.
`COC(=O)c1ccc2nc(C[C@@H]3C[C@@H](C(C)C)[C@H](CNC(=O)C(C)C)C=C3C)[nH]c2c1` gave HEK293 tox inconclusive, FLuc inh-1 inactive, NIH3T3 tox inconclusive and hNpr1 antagonist 0%[70.6 µM].
CC(=O)c1cccc(-c2nc3ccccc3s2)c1 was read as FLuc SDR -ATP inconclusive, FLuc SDR ATP inconclusive and FLuc inh-2 9.9µM*.
Screening COc1ccc(NC(=O)Nc2cccc(-c3ccc(N4CCCCC4)nn3)c2)c(OC)c1 returned HEK293 tox inconclusive, FLuc inh-1 0.32µM*, NIH3T3 tox -18%, hNpr1 antagonist 7.9µM*, FLuc SDR -ATP inconclusive, FLuc SDR ATP inconclusive and FLuc inh-2 0.99µM*.
`c1ccc(-c2noc(-c3ccc(OC4CNC4)cc3)n2)cc1` gave HEK293 tox 25µM*, FLuc inh-1 0.71µM*, NIH3T3 tox 22µM*, hNpr1 antagonist 8.9µM*, FLuc SDR -ATP inconclusive, FLuc SDR ATP inconclusive and FLuc inh-2 2.8µM*.
For FC(F)(F)CN1C2CCC1CN(c1cnccn1)C2 the results were HEK293 tox inactive and NIH3T3 tox 4%[138 µM].
`O=C(O)c1ccc(-c2noc(-c3ccccc3Cl)n2)cc1` gave FLuc SDR -ATP 30%, FLuc SDR ATP 1.6µM* and FLuc inh-2 1.1µM*.
Screening Cc1c(-c2ccccc2F)[nH]c2ccc(CNC(=O)CCc3cc(=O)[nH]o3)cc12 returned HEK293 tox -4%, FLuc inh-1 2.8µM*, NIH3T3 tox inconclusive, hNpr1 antagonist -15%, FLuc SDR -ATP 27%, FLuc SDR ATP 18% and FLuc inh-2 9.9µM*.
For CCn1ncc(N2CCCC(CC(=O)NCc3ccccc3)C2)cc1=O (stereo not drawn) the results were HEK293 tox inconclusive, FLuc inh-1 inactive, NIH3T3 tox -15% and hNpr1 antagonist -1%.
Cc1nc(C)c(C(=O)N2CC(Oc3ccc(-c4noc(-c5ccccc5)n4)cc3)C2)s1 was read as HEK293 tox -17%, FLuc inh-1 inconclusive, NIH3T3 tox -12% and hNpr1 antagonist inconclusive.
For c1ccc(Oc2cc3c(cn2)NCCN(Cc2ccsc2)C3)cc1 the results were HEK293 tox inconclusive, FLuc inh-1 inactive, NIH3T3 tox -23%[138 µM] and hNpr1 antagonist 4%[70.6 µM].
For CCNC(=O)NCC1c2cc(OC)c(OC)cc2CCN1C(=O)Nc1ccccc1OC (stereo not drawn) the results were HEK293 tox 4%, FLuc inh-1 inactive, NIH3T3 tox -17% and hNpr1 antagonist 0%.
Screening CCOc1ccc(-c2cc3c(=O)n(CCNC(=O)c4cccc5[nH]ccc45)ccn3n2)cc1 returned HEK293 tox 22µM*, FLuc inh-1 7.9µM*, NIH3T3 tox 28µM*, hNpr1 antagonist -27%, FLuc SDR -ATP inconclusive, FLuc SDR ATP inconclusive and FLuc inh-2 5.6µM*.
`COc1ccc(-c2nc3ccccc3s2)cc1NC(=O)c1ccc(F)cc1` gave FLuc SDR -ATP 14%, FLuc SDR ATP 9% and FLuc inh-2 -5%.
Screening NC(=O)Cc1c[nH]c2ncc(-c3cccc(O)c3)cc12 returned HEK293 tox 4%[230 µM], FLuc inh-1 inconclusive, NIH3T3 tox inconclusive and hNpr1 antagonist -2%[70.6 µM].
Screening COC1C(=O)N(c2cccc(F)c2)C12CCN(S(=O)(=O)Cc1ccccc1)CC2 (stereo not drawn) returned HEK293 tox inconclusive, FLuc inh-1 inactive, NIH3T3 tox -17% and hNpr1 antagonist -3%.
`COc1ccccc1CN1CCc2nc(C(=O)Nc3ccccc3)oc2CC1` gave HEK293 tox inconclusive, FLuc inh-1 4.5µM*, NIH3T3 tox inconclusive, hNpr1 antagonist inconclusive, FLuc SDR -ATP 17%[49.3 µM], FLuc SDR ATP 14%[49.3 µM] and FLuc inh-2 inconclusive.
Screening CCOC(=O)c1nccn1Cc1nc(-c2sccc2C)oc1C returned HEK293 tox inconclusive, FLuc inh-1 inactive, NIH3T3 tox inconclusive and hNpr1 antagonist inconclusive.
For Cc1ccc(C(=O)N2CCC3(CNc4ccccc4[S+](=O)([O-])N3)C2)cc1 (stereo not drawn) the results were HEK293 tox inconclusive, FLuc inh-1 inactive, NIH3T3 tox inconclusive and hNpr1 antagonist 1%.
c1ccc(Nc2cc3c(cn2)CN(CC2CCOC2)CCN3)cc1 (stereo not drawn) was read as FLuc SDR -ATP 17%[49.3 µM], FLuc SDR ATP 11%[49.3 µM] and FLuc inh-2 inconclusive.
`Cc1ccc(C(=O)N2CCCC(n3cc(-c4nc(-c5ccccc5)no4)nn3)C2)cc1` (stereo not drawn) gave HEK293 tox inconclusive, FLuc inh-1 inconclusive, NIH3T3 tox inconclusive and hNpr1 antagonist 0%.
Screening CCOCC1(C)COc2ccc(C(=O)Nc3ccc(Cl)cc3)cc2N1 (stereo not drawn) returned HEK293 tox 40µM*, FLuc inh-1 11µM*, NIH3T3 tox 45µM*, hNpr1 antagonist 32µM*, FLuc SDR -ATP 17%[49.3 µM], FLuc SDR ATP 11%[49.3 µM] and FLuc inh-2 inconclusive.
`CC(C)=CC(=O)N1CC[C@H](NC(=O)Nc2ccc(F)cc2F)[C@H]1C(=O)N[C@@H](Cc1cccs1)C(N)=O` gave HEK293 tox -2%, FLuc inh-1 inactive, NIH3T3 tox inactive and hNpr1 antagonist -1%.
`COc1ccc(OC)c(CN2CCNc3cnc(OCc4cccnc4)cc3C2)c1` gave HEK293 tox inconclusive, FLuc inh-1 inactive, NIH3T3 tox inconclusive and hNpr1 antagonist -11%[70.6 µM].
N#Cc1cccc(CN2CCn3nnc(-c4nc(-c5ccsc5)no4)c3C2=O)c1 was read as HEK293 tox -2%, FLuc inh-1 inactive, NIH3T3 tox -23% and hNpr1 antagonist 8%.
